# Whole data set: some 18,000 sequences, median “TetR repression strength (sort-seq, GFP reporter)” near 0.23, cut for the highest 2% near 0.68. This is one part of a sample in which the highest values are shown more often than they occur.
# Biological target: TetR (class B, Tn10) (UniProt P04483)
# Assay: TetR repression strength (sort-seq, GFP reporter) (relative to tetO2 = 1); higher = stronger repression
# Details: E. coli
# Procedure, shortened: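 In LB with 50 µg/mL chloramphenicol, E. coli SIG10-MAX holding a low-copy library with eight randomized operator positions between a constitutive promoter and sfGFP, plus constitutive TetR, grew for 5 h at 37 °C. FACS then sorted 10^6 cells into 13 fluorescence bins for Illumina sequencing of each bin. Repression strength equals the top bin index plus one less the read-weighted mean bin, normalized to the unaltered operator. Values from three independent transformations were averaged when reads were ≥30 in every replicate and the CV was ≤0.5.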
# Chain of TetR (class B, Tn10) (P04483 whole entry): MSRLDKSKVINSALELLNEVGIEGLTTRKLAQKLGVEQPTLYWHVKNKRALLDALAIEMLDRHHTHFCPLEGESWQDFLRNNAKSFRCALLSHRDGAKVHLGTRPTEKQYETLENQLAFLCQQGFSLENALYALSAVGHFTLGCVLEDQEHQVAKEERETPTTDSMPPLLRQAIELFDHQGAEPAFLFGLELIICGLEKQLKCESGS
row,Sequence,TetR repression strength
1,TCCCGGCCAGTTCGTGAGA,0.197
2,TCCCTGATAGTCGAAGAGA,1.14
3,TCCCGTATAGTCTGTGAGA,0.0605
4,TCCCTTTCAGTCCCAGAGA,0.0305
5,TCCCCGAAAGTGGTTGAGA,0.272
6,TCCCAGCTAGTGACGGAGA,0.226
7,TCCCTCGAAGTGGGGGAGA,0.0994
8,TCCCGCTTAGTCCGTGAGA,0.183
9,TCCCGGGCAGTATTCGAGA,0.136
10,TCCCTCGCAGTGAGCGAGA,0.22
11,TCCCGGTCAGTGGTGGAGA,0.24
12,TCCCGTGAAGTGAGCGAGA,0.888
13,TCCCCCGCAGTCCCTGAGA,0.333
14,TCCCTATCAGTTCCTGAGA,0.76
15,TCCCCTATAGTGGTGGAGA,0.201
16,TCCCTGGCAGTGATAGAGA,0.489
17,TCCCGTTCAGTGCTCGAGA,0.442
18,TCCCTCACAGTGGGGGAGA,0.189
19,TCCCACCGAGTTTTTGAGA,0.46
20,TCCCAACAAGTGGATGAGA,0.243
21,TCCCGCGAAGTTGTTGAGA,0.112
22,TCCCTATCAGTGACTGAGA,0.722
23,TCCCTTAAAGTATTAGAGA,0.252
24,TCCCGGGAAGTATTCGAGA,0.391

row,Sequence,TetR repression strength
1,TCCCACTGAGTGCCTGAGA,0.139
2,TCCCGGGTAGTTAATGAGA,1
3,TCCCCTGGAGTCCTGGAGA,0.439
4,TCCCGCGAAGTGAGCGAGA,0.248
5,TCCCTACCAGTCGGAGAGA,0.278
6,TCCCGTCTAGTAGCAGAGA,0.634
7,TCCCATTCAGTCAATGAGA,0.457
8,TCCCTCATAGTAAGAGAGA,0.291
9,TCCCAGGCAGTGGGGGAGA,0.193
10,TCCCTAACAGTGATGGAGA,0.278
11,TCCCGTCAAGTGTCCGAGA,0.279
12,TCCCTGCTAGTGGAGGAGA,1.14
13,TCCCTGCTAGTTAGGGAGA,0.181
14,TCCCTATAAGTCGTCGAGA,0.307
15,TCCCGTCTAGTAGTGGAGA,0.468
16,TCCCGGGCAGTTCAAGAGA,0.417
17,TCCCACTCAGTGAGGGAGA,0.255
18,TCCCCGGCAGTCTGCGAGA,0.266
19,TCCCAATCAGTGAGTGAGA,0.701
20,TCCCCACGAGTTCAGGAGA,0.271
21,TCCCTATCAGTGCCTGAGA,0.467
22,TCCCGAGTAGTTATCGAGA,0.34
23,TCCCAATCAGTCCGCGAGA,0.295
24,TCCCCAGCAGTGATAGAGA,0.186

row,Sequence,TetR repression strength
1,TCCCTTTGAGTCGCAGAGA,0.386
2,TCCCTGGTAGTGACAGAGA,1.03
3,TCCCAGGGAGTTTTAGAGA,0.305
4,TCCCTTACAGTGCGTGAGA,0.183
5,TCCCCGGGAGTTATGGAGA,0.274
6,TCCCTCGGAGTGGGAGAGA,0.217
7,TCCCATGGAGTTTGGGAGA,0.201
8,TCCCCATGAGTAATTGAGA,0.334
9,TCCCTTACAGTTCCAGAGA,0.363
10,TCCCTAGTAGTAAGCGAGA,0.136
11,TCCCGATAAGTCAGTGAGA,0.747
12,TCCCAATGAGTTCAGGAGA,0.243
13,TCCCGATCAGTTAGGGAGA,0.313
14,TCCCTTAGAGTGAGGGAGA,0.0732
15,TCCCAACTAGTCGACGAGA,0.701
16,TCCCAACAAGTGAGTGAGA,0.42
17,TCCCGTAAAGTGTGAGAGA,0.0929
18,TCCCGCTCAGTGCCTGAGA,0.348
19,TCCCTGCGAGTTCGTGAGA,0.297
20,TCCCTCTTAGTTTGCGAGA,0.796
21,TCCCTTGCAGTTACCGAGA,0.874
22,TCCCTAAAAGTACAGGAGA,0.262
23,TCCCTATTAGTGCTAGAGA,0.466
24,TCCCGGGGAGTGCAGGAGA,0.176

row,Sequence,TetR repression strength
1,TCCCTTTCAGTGAGTGAGA,0.488
2,TCCCGCTTAGTCCTCGAGA,0.44
3,TCCCGGGGAGTTAGGGAGA,0.346
4,TCCCCTTTAGTGCCTGAGA,0.523
5,TCCCTGGTAGTCGAAGAGA,0.187
6,TCCCATTAAGTGAACGAGA,0.253
7,TCCCCATAAGTCCTTGAGA,0.415
8,TCCCTAGAAGTTATGGAGA,0.315
9,TCCCTGCCAGTCTAGGAGA,0.415
10,TCCCTTAAAGTACAGGAGA,0.125
11,TCCCTCGTAGTTCGTGAGA,0.105
12,TCCCATCTAGTCAGGGAGA,0.305
13,TCCCTATCAGTCAAAGAGA,0.636
14,TCCCTGTGAGTGCTCGAGA,1.14
15,TCCCGGGGAGTTATCGAGA,0.161
16,TCCCACCCAGTGGTAGAGA,0.357
17,TCCCGTCTAGTTCTAGAGA,0.36
18,TCCCTGTCAGTCGGTGAGA,0.378
19,TCCCATACAGTTGAGGAGA,0.0487
20,TCCCGGGTAGTTAGTGAGA,0.166
21,TCCCAAGCAGTGAAAGAGA,0.367
22,TCCCGTATAGTGGGGGAGA,0.0618
23,TCCCAAGAAGTTGCGGAGA,0.21
24,TCCCTGGTAGTTAGTGAGA,0.141

row,Sequence,TetR repression strength
1,TCCCGTGGAGTCGTGGAGA,0.209
2,TCCCAGTTAGTGGGTGAGA,0.172
3,TCCCTTTAAGTTCTCGAGA,0.271
4,TCCCTGTTAGTTAGAGAGA,0.452
5,TCCCCGCGAGTTGAAGAGA,0.335
6,TCCCATAGAGTATGGGAGA,0.0311
7,TCCCCATCAGTTCCGGAGA,0.207
8,TCCCTATGAGTGGGCGAGA,0.164
9,TCCCTATTAGTGATAGAGA,0.878
10,TCCCAATGAGTGATAGAGA,0.685
11,TCCCTTGTAGTGAATGAGA,0.277
12,TCCCAGAGAGTAGCAGAGA,0.294
13,TCCCGCACAGTTATAGAGA,0.275
14,TCCCGTACAGTTCATGAGA,1.18
15,TCCCAATAAGTGAAAGAGA,0.688
16,TCCCGAGCAGTGATTGAGA,0.701
17,TCCCTCTCAGTGTGGGAGA,0.234
18,TCCCGTCAAGTGCCGGAGA,0.325
19,TCCCGTCGAGTCAGGGAGA,0.367
20,TCCCCACTAGTGAAGGAGA,0.203
21,TCCCCGGTAGTTTGAGAGA,0.302
22,TCCCACCAAGTCAATGAGA,0.943
23,TCCCTATCAGTCATAGAGA,0.924
24,TCCCTATCAGTGGGTGAGA,0.554

row,Sequence,TetR repression strength
1,TCCCTAGAAGTTACTGAGA,0.18
2,TCCCTAGTAGTACGAGAGA,1.22
3,TCCCAGTAAGTCCGGGAGA,0.157
4,TCCCCACGAGTGAGGGAGA,0.217
5,TCCCCCATAGTCAGGGAGA,0.312
6,TCCCTTGGAGTGATAGAGA,0.384
7,TCCCATCTAGTATCGGAGA,0.908
8,TCCCTAAAAGTGGAAGAGA,0.104
9,TCCCCCGGAGTACGTGAGA,0.187
10,TCCCGTGCAGTCATTGAGA,0.276
11,TCCCTATCAGTTACGGAGA,0.484
12,TCCCACGTAGTGCAAGAGA,0.62
13,TCCCTACCAGTCGCGGAGA,0.967
14,TCCCTGGGAGTTTAGGAGA,0.302
15,TCCCGCTGAGTAATGGAGA,0.218
16,TCCCACATAGTGGTAGAGA,0.199
17,TCCCAGTAAGTATCGGAGA,0.221
18,TCCCATATAGTTTAGGAGA,0.0773
19,TCCCAAGGAGTGGTAGAGA,1.18
20,TCCCTGTCAGTACAGGAGA,0.118
21,TCCCTCACAGTGTGGGAGA,1.22
22,TCCCTATTAGTCCCAGAGA,0.32
23,TCCCACACAGTCGGAGAGA,0.333
24,TCCCCAAAAGTGTGGGAGA,0.821

row,Sequence,TetR repression strength
1,TCCCATGGAGTTTTAGAGA,0.281
2,TCCCGTTCAGTTGCTGAGA,0.512
3,TCCCGTCGAGTTTGTGAGA,0.772
4,TCCCAGTCAGTGATCGAGA,0.322
5,TCCCTTCGAGTTCTCGAGA,0.207
6,TCCCGGTTAGTTCGAGAGA,0.0821
7,TCCCGAGCAGTAACAGAGA,0.752
8,TCCCTTACAGTAGCGGAGA,0.0543
9,TCCCGTCTAGTTAGAGAGA,0.224
10,TCCCGGTTAGTGTAGGAGA,0.172
11,TCCCTATGAGTGATAGAGA,0.765
12,TCCCTGTTAGTGGGAGAGA,0.189
13,TCCCGCGGAGTGGTTGAGA,0.768
14,TCCCGCCGAGTCGTCGAGA,1.24
15,TCCCGACTAGTTCGCGAGA,0.367
16,TCCCGGACAGTAACGGAGA,0.312
17,TCCCGCAGAGTGTCTGAGA,0.216
18,TCCCGGGCAGTAGGCGAGA,1.05
19,TCCCTAGCAGTAGTAGAGA,0.681
20,TCCCTAGTAGTTGGTGAGA,0.177
21,TCCCCGCAAGTACACGAGA,0.292
22,TCCCTACAAGTGCCGGAGA,0.202
23,TCCCCTCGAGTTGGGGAGA,0.121
24,TCCCTGAGAGTGCTGGAGA,0.564

row,Sequence,TetR repression strength
1,TCCCAGGCAGTGCCGGAGA,0.748
2,TCCCGAATAGTGAGGGAGA,0.127
3,TCCCCGGCAGTATGTGAGA,0.189
4,TCCCTATTAGTAATTGAGA,0.416
5,TCCCGGTAAGTGAAGGAGA,0.14
6,TCCCGGTGAGTGAACGAGA,0.819
7,TCCCGTGCAGTAATCGAGA,0.749
8,TCCCCAAGAGTCGACGAGA,0.264
9,TCCCGTTCAGTGCGAGAGA,0.0532
10,TCCCGTCAAGTTCATGAGA,0.15
11,TCCCGGCCAGTTAGAGAGA,0.129
12,TCCCTTGCAGTGTACGAGA,0.204
13,TCCCGTGGAGTTTCTGAGA,0.0476
14,TCCCGTAAAGTGGTGGAGA,0.228
15,TCCCTATCAGTTGAAGAGA,0.55
16,TCCCAGATAGTCGAAGAGA,0.115
17,TCCCGGGGAGTTGTGGAGA,0.215
18,TCCCAATCAGTTATCGAGA,0.468
19,TCCCAGGGAGTACTCGAGA,0.275
20,TCCCGTTTAGTGTTTGAGA,0.0592
21,TCCCCGTAAGTGCAGGAGA,0.21
22,TCCCCGACAGTTGCGGAGA,0.0545
23,TCCCTGGTAGTTAGAGAGA,0.821
24,TCCCTTTGAGTATGCGAGA,0.127

row,Sequence,TetR repression strength
1,TCCCGGGTAGTGACGGAGA,0.181
2,TCCCCACTAGTTAAGGAGA,0.225
3,TCCCTTATAGTCTCGGAGA,0.214
4,TCCCGGCCAGTTGTTGAGA,0.199
5,TCCCTATCAGTTATTGAGA,0.504
6,TCCCGTGCAGTCGTCGAGA,0.216
7,TCCCTAGGAGTTAGGGAGA,0.979
8,TCCCGCGGAGTGGTGGAGA,0.155
9,TCCCTTTCAGTGACCGAGA,0.946
10,TCCCTCTAAGTGTCCGAGA,0.512
11,TCCCCCTCAGTTGTAGAGA,0.237
12,TCCCTTTTAGTTATAGAGA,0.231
13,TCCCGGGTAGTCGGTGAGA,0.237
14,TCCCGGGGAGTGTCCGAGA,0.125
15,TCCCTCTCAGTACTAGAGA,0.283
16,TCCCAATAAGTACGCGAGA,0.348
